CCHF vOTU inh-1 = CCHFV vOTU protease inhibitors, primary screen, biochemical, Pep-AMC substrate, fluorescence | inhibition, % at 11.5 µM | actives 0.55% (n = 370,000) | Crimean-Congo hemorrhagic fever virus L polyprotein viral ovarian tumor (vOTU) protease …; note: 0% = vehicle wells with enzyme and 100% = no enzyme wells
VHR inh abs = VHR1 phosphatase inhibitors, primary screen, biochemical, absorbance, uHTS; Dual specificity protein phosphatase 3 (Homo sapiens), P51452; AID 1654, 2009; actives 0.52% (n = 290,000); recombinant VHR phosphatase, pNPP absorbance; inhibition, % at 13.3 µM; in the data active = inhibition above about 50%
RecA intein inh = Mtb RecA intein splicing inhibitors, primary screen, biochemical, fluorescence, HTS. Protein RecA (Mycobacterium tuberculosis (strain ATCC 25618 / H37Rv)), P9WHJ3. actives 0.75% (n = 290,000). inhibition, % (concentration not given with the values). cell-free RecA intein splicing; in the data active = inhibition above about 30%;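 note: 0% = vehicle wells and 100% = reference inhibitor control wells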
Target sequence (P9WHJ3 whole entry, looked up): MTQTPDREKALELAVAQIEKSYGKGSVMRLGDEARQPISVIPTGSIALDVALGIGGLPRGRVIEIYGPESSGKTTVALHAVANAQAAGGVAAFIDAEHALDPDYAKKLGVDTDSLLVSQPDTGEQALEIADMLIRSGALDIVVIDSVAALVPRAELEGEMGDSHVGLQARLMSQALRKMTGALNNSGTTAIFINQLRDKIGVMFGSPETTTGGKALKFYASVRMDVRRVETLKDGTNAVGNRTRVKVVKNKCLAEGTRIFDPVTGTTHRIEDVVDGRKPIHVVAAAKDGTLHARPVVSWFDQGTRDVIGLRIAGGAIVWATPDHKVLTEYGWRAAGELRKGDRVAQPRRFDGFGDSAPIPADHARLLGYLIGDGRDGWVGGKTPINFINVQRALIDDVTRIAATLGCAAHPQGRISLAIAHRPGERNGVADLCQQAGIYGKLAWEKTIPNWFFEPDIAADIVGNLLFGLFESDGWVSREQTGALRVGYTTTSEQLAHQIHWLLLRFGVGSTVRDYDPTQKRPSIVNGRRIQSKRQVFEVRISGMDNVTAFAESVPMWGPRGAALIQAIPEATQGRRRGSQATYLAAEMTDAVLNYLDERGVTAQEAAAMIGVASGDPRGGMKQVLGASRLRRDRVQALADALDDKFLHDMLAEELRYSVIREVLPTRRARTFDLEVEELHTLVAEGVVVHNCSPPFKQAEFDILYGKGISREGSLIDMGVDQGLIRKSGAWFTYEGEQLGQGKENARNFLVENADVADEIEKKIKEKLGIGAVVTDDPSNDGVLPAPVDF
3CLpro inhibitor = SARS-CoV 3CLpro protease inhibitors, primary screen, biochemical, quenched FRET; inhibition, % at 6 µM; recombinant SARS-CoV 3CLpro, quenched FRET peptide cleavage; Replicase polyprotein 1ab (Severe acute respiratory syndrome coronavirus), P0C6X7; actives 0.14% (n = 290,000); in the data active = inhibition above about 12%
CCHF vOTU inh-2 = CCHFV vOTU protease inhibitors, confirmation, biochemical, Pep-AMC substrate, fluorescence; shares compounds with CCHF vOTU inh-1; Recombinant CCHFV vOTU; inhibition, % at 11.5 µM; actives 17% (n = 1,900)
* = called active by the depositor; · = no result shown. Sampled rows, rich in hits. Any-hit rate of the full collection: about 1.5%. Cut-off read from the data, not from the text of the source, unless noted: active = inhibition above about 30%; inactive = the rest.

SMILES	CCHF vOTU inh-1	VHR inh abs	RecA intein inh	3CLpro inhibitor	CCHF vOTU inh-2
C/C=C1\NC(=O)[C@H](CC(N)=O)N(C)C(=O)C([C@@H](C)O)NC(=O)C(CCCc2ccc(OC)cc2)NC(=O)[C@H](C(C)C)NC(=O)/C(=C\C)NC(=O)[C@H](O)[C@@H](C[C@@H](O)CCCCCCC)NC(=O)[C@H](C)NC(=O)CN(C)C(=O)[C@H](CCC(N)=O)NC1=O (stereo not given in full)	4	·	·	·	·
CC(Nc1cccc2ccccc12)C(=O)N/N=C/c1ccc([N+](=O)[O-])cc1 (stereo not given)	104*	42	4	3	-6
CCNC(=O)N1CCN(c2ccc(N3CCN(Cc4ccccc4)[C@@H](C)C3)c(C)c2)[C@H](C)C1	-2	·	·	·	·
NC(=O)c1ccc(NC(=O)COC(=O)c2ccccc2SCC(=O)N2CCCC2)cc1	33*	·	·	·	-6
COc1cc(CC(=O)N(c2ccccc2)c2nc(C)cs2)cc(OC)c1OC	0	13	2	4	·
O=C1CC(C(=O)Nc2ccc(F)cc2)S/C(=N\N=C\c2ccco2)N1 (stereo not given)	35*	15	-1	-5	-10
Cc1cc(F)cc(-c2cc(C(=O)NCc3cccc(Cl)c3)[nH]n2)c1	34*	·	·	·	-14
Cc1ccc(-n2c(-c3cnccn3)n[nH]c2=S)cc1	30*	18	-2	4	-10
CC(C)(CO)NC(=O)C(c1ccccc1)c1ccccc1	5	1	-1	-5	·
CC(=O)N1c2ccccc2N=C(c2ccc(C(F)(F)F)cc2)C1C(=O)NC(C)C (stereo not given)	30*	·	·	·	-14
CC(=CC(=O)c1ccccc1)c1ccccc1	11	·	·	·	·
O=C(NCCc1ccc(F)cc1)c1ccc2c(c1)ncn2C1CCCCC1	-1	·	·	·	·
COc1ccccc1C(CCNCc1ccc(N(C)C)cc1)c1ccc(OC(C)C)cc1 (stereo not given)	33*	·	21	2	-12
O=C(NCc1ccccc1)N1CCC(c2nc3ccc(Cl)cc3[nH]2)CC1	7	·	·	·	·
C=C1c2nc3ccccc3n2C=C(c2ccc(C)cc2)N1c1ccccc1	35*	·	·	·	-2
CCn1c(=O)n(CC)c2cc(N3CCCC3)c(NC(=O)c3ccccc3)cc21	7	32	-6	-4	·
Cc1ccc(CNc2ccc(O)cc2)cc1	63*	-9	85*	5	72*
O=C1NC(=O)/C(=C\c2ccc(OCc3cccc([N+](=O)[O-])c3)cc2)N1	5	11	0	-1	·
COc1c(C)cccc1C(=O)NC(=S)Nc1ccccc1N1CCCC1	50*	14	0	3	23
CCCCC[C@H](C)N1C[C@@H](COCc2ccccc2)Oc2cc(N3CCC[C@H]3C(N)=O)ccc2S1(=O)=O	35*	·	·	·	2
Cc1ccn(-c2ccc([N+](=O)[O-])cc2)n1	1	12	0	4	·
CNc1oc(-c2ccccc2)nc1S(=O)(=O)c1ccc(C)cc1	30*	-11	0	0	-15
COc1cc(/C=C2/NC(=O)N(Cc3ccccc3F)C2=O)cc(OC)c1O	40*	21	·	-1	-12
O=C(Nc1ccccc1NC(=O)c1ccco1)c1ccco1	8	20	0	1	·
CN(Cc1ccccc1)C(CNS(=O)(=O)c1ccccc1)c1ccccc1 (stereo not given)	4	·	·	·	·
SMILES	CCHF vOTU inh-1	VHR inh abs	RecA intein inh	3CLpro inhibitor	CCHF vOTU inh-2
CC(=O)N1CCN(S(=O)(=O)c2cccc(C(=O)OCc3ccc(C(C)(C)C)cc3)c2)CC1	-7	·	·	·	·
O=C(CCN1C(=O)c2ccc([N+](=O)[O-])cc2C1=O)Nc1ccccc1C(=O)O	8	21	-9	6	·
Cc1ccc(NC(=O)C2CCN(S(=O)(=O)c3ccc(C(C)(C)C)cc3)CC2)cc1S(=O)(=O)N1CCOCC1	11	·	·	·	·
CCOC(=O)Cc1nnc(Nc2cc(C)ccc2C)c2ccccc12	31*	29	-1	0	3
COC(=O)c1ccc(S(=O)(=O)N2CCC(NC(=O)COc3ccc(F)cc3)CC2)cc1	0	·	·	·	·
CCc1nc2c(OCCC3CCCCC3)cccn2c1N(C)C(=O)COc1ccccc1	36*	·	·	·	5
Cc1cc(C(=O)O)c(C)o1	6	·	·	·	·
N#CCCN(C(=O)COC(=O)CCNS(=O)(=O)c1ccccc1)c1ccccc1	58*	·	·	·	3
O=C1C=C(Nc2ccccc2)C(=O)c2ccccc21	18	16	13	1	·
CCCc1c(C(=O)N/N=C/c2ccc(OC)c(OCc3ccccc3)c2)nnn1-c1nonc1N	-19	10	-1	6	·
CN(C)c1ccc(C=c2c3ccccc3n3c2cc(-c2ccccc2)[n+]3C)cc1	48*	·	·	·	1
O=C(COC(=O)c1c(F)cccc1F)NC(=O)NCc1ccccc1	-1	·	·	·	·
CCOc1ccc(/C=C2\SC(=S)N(NS(=O)(=O)c3ccccc3)C2=O)cc1OC	41*	13	4	10	10
Cn1c2ccccc2c2cc(/C=C(\NC(=O)c3ccccc3)C(=O)O)ccc21	30*	-4	0	4	-6
C=CCC[C@@H](Cc1ccc(F)cc1)C(=O)OC[C@@H](NC(=O)[C@@H](CC=C)CC(=O)N(CCO)Cc1ccccc1)c1ccccc1	34*	·	·	·	4
CCOC(=O)c1cc2c(s1)-c1c(C)cccc1OC2	-39	8	-14	-3	·
O=C(O)CC1(CC(=O)Nc2nccs2)CCCCC1	-2	·	·	·	·
CCC(O)(CC)C(=O)NN(C(=O)CCl)c1ccccc1	-8	-7	13	-2	·
CCC(CC)C1C(C#N)=C(N)Oc2n[nH]c(-c3ccccc3)c21 (stereo not given)	19	-2	4	5	·
CCc1c(C)nc(N2CCN(c3ccccc3F)CC2)[nH]c1=O	-2	14	0	5	·
CCOc1ccc(S(=O)(=O)Nc2ccccc2C(=O)Nc2ccccc2N2CCOCC2)cc1	-6	-12	-3	3	·
COC(=O)[C@]12C[C@H](CC(=O)NCCCN3CCCC3=O)C(=O)N(CCC3=CCCCC3)C1=C[C@H](COCc1ccccc1)O[C@@H]2C	0	·	·	·	·
CCCCCCCCN1C(=O)[C@H](CC(=O)NCCc2ccccc2OC)C[C@@]2(C(=O)OC)CCCCC=C12	47*	·	·	·	10
Cc1cccc(-n2ncc3c(N)ncnc32)c1	30*	-3	-4	-1	-16
COC(=O)/C(=C/Nc1ccc(O)cc1)[N+](=O)[O-]	93*	24	-8	2	-7
NC(=O)N/N=C/c1ccc([N+](=O)[O-])o1	11	·	·	·	·
